The text below walks through data of PubChem BioAssay.

Several values for one entry are separate records, joined by “and”; a condition that tells them apart may be missing. Equal values may be shown once. Activity calls are given as the source filed them.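 The calls were made as follows, unless noted: active = inhibition at or above 50% relative to wild type and mutant plate controls; inactive = inhibition below 50%.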

Broadly, the inhibition is the drop in the measured response relative to a control, in per cent.

The nature of assay [1]: inhibitors of TNFa-induced NFkB p65 translocation, primary screen, imaging, HUVEC, MLSMR starter and 10KST1 sets (AID 438;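 active = inhibition above 20% together with a positive visual image hit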;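 also: compound added about 3h40 before a 20 min TNFalpha stimulation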;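 as to inhibition: signal is the nuclear over cytoplasmic p65 intensity ratio per well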). Particulars: HUVEC TNFa-induced p65 nuclear translocation; cell count: measured here: nuclei count (cytotoxicity indicator), at 2.08 µM; inhibition: at 2 µM, stronger effect = higher value, 0% TNFa-plus-vehicle, 100% no-TNFa wells.
A short description of assay [2]: reduction of polyQ htt aggregates in cells – imaging, exon1htt(103Q)mCFP cells, high-content imaging, primary screen (AID 483;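 active = visual image review flags a hit and inhibition of aggregation exceeds 20%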;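 also: compound exposure lasted 3 days before fixation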;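 as to nuclei count: percent of the per-plate median nuclei count of sample wells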). The following applies: exon1htt(103Q)mCFP cell line, aggregate imaging, at 2 µM; inhibition of aggregation: stronger effect = higher value; nuclei count: measured here: cell count, toxicity.
Assay [3] in a line: endothelial E-selectin expression blockers – imaging, HUVEC, immunofluorescence, MLSMR starter and 10KST1 sets, primary screen (AID 487;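 active = visually confirmed hit in the image check and inhibition above 20%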;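 as to inhibition: signal is fraction of cell area covered by stained E-selectin grains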;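 as to nuclei count: 100% = median nuclei count of all wells on the same plate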). Particulars: HUVEC TNFalpha-induced E-selectin immunofluorescence imaging, at 2 µM; inhibition: stronger effect = higher value; nuclei count: measured here: cell number, toxicity.
A short description of assay [4]: Primary imaging screen for DUSP6 inhibitors that restore phospho-Erk in transfected HeLa cells, chemical complementation (AID 609;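 active = compounds giving at least 50% inhibition in the cell-based MKP-3 phosphatase rescue imaging test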;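 as to inhibition: phospho-Erk level distribution per well compared with pooled transfected vehicle control wells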). Particulars: HeLa MKP-3 transfected, phospho-Erk imaging KS statistic, at 10 µM, cells stimulated with TPA for 15 min.
Assay [5] deals with Dual specificity protein phosphatase 6 (Homo sapiens) (UniProt Q16828). The description is as above. The following applies: HeLa MKP-3 transfected, phospho-Erk imaging KS statistic; at 10 µM; stronger effect = higher value; cells stimulated with TPA for 15 min.
The target in assay [6] is Voltage-gated potassium channel subunit beta-2 (Rattus norvegicus) (UniProt P62483). Put plainly: inhibitors of rat Kvbeta2 reductase activity – biochemical, NADPH fluorescence, primary screen (AID 622;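 active = fluorescence slope higher than the sample average by over 3 SD, cut at about -0.22 in these data, passing the limit was not always enough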;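 also: slope of raw intensity against log time taken from 70 to 1610 s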). Particulars: recombinant KvBeta, 4-cyanobenzaldehyde reduction, at 10 µM, stronger effect = higher value.
Assay [7] has the same target. Put plainly: enhancers of rat Kvbeta2 NADPH turnover – biochemical, NADPH fluorescence, primary screen (AID 623;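 active = NADPH fluorescence slope more negative than the mean of all samples by about 3 SD, 99.7% confidence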;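 also: fluorescence intensity change per second fitted from 20 to 320 s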). The following applies: Recombinant KvBeta, NADPH fluorescence decrease slope, 10 min; at 10 µM; stronger effect = lower value.
The target in assay [8] is Alpha-2C adrenergic receptor (Homo sapiens) (UniProt P18825). Put plainly: compounds altering alpha2C-coupled GIRK flux – cell-based, HEK293 alpha2C/GIRK1/2, thallium flux, primary screen (AID 624;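 active = fluorescence slope after compound addition differing from the mean of all screened samples at 99.7% confidence, in either direction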;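 also: slope of fluorescence ratio to pre-addition baseline per second over 15 to 24 s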). The following applies: thallium flux BTC fluorescence, at 10 µM, actives lie on both sides.
Assay [9] is described as follows: inhibitors of larval lipid processing in zebrafish, primary screen, whole organism, PED6 fluorescence, gall bladder and intestine (AID 686;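 active = a full or partial loss of lipid-probe fluorescence in the fish gall bladder, intestine or both, judged by eye; inactive = no fluorescence loss, or compound toxic to the fish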;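 also: larvae 5 to 7 days old with five fish per well; signal comes from phospholipase A2 cleavage of quenched PED6 carried via bile; overnight exposure to compound and PED6 before scoring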). Particulars: Zebrafish larvae PED6 lipid processing, fluorescence scoring; screened at 20 µM (by protocol).
Assay [10] can be described thus: loss of swimming-algae plug formation – whole organism, Chlamydomonas reinhardtii, WT vs cilia-less mutant, absorbance, 96-well, primary screen (AID 463189).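 Also: 0% = wild type cc124 cells in DMSO and 100% = ciliumless bld1 mutant cells.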 The following applies: Chlamydomonas reinhardtii gravitaxis, OD600 absorbance, 2 days; at 10 µM; stronger effect = higher value.
Assay [11] in a line: blockers of RIG-like receptor reporter activation – cell-based, Sendai virus stimulus, luciferase, 10K MLSCN set, TLR/RLR signaling modifier project, primary screen (AID 602276;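 active = inhibition at or above 50% at 10 µM; inactive = inhibition below 50%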;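 also: firefly luciferase from ISG56 promoter only with Renilla not read in this screen; 0% = Sendai virus plus DMSO and 100% = medium plus DMSO without virus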). Particulars: HEK293 RL24 IRF3 luciferase reporter, at 10 µM, stronger effect = higher value.
Assay [12] is described as follows: TLR3 IRF3 reporter activation blockers – cell-based, poly I:C stimulus, luciferase, 10K MLSCN set, primary screen (AID 602277;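 active = inhibition of the reporter signal at or above 50%; inactive = inhibition below 50%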). The following applies: HEK293-TLR3 RL24 IRF3 luciferase reporter, at 10 µM, stronger effect = higher value. For orientation: In a reporter assay the amount or activity of a reporter protein is the signal.
Setting [13] is: measured here: cell density z-score.
Setting [14] is: measured here: nuclear c-Myc green intensity z-score.
The mark [15] stands for this setting: measured here: nuclear pErk red intensity z-score, stronger effect = higher value.

Dual specificity protein phosphatase 6 (Homo sapiens), sequence (Q16828 whole entry, looked up): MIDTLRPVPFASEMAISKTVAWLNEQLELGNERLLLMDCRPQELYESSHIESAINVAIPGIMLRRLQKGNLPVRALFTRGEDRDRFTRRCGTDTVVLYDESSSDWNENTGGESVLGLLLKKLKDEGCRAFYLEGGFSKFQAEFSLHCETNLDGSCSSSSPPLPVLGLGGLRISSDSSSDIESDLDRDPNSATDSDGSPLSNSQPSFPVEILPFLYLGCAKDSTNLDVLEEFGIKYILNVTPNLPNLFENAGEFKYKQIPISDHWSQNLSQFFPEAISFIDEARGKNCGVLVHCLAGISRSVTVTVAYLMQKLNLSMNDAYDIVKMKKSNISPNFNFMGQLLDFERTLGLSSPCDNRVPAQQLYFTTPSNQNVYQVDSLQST
Voltage-gated potassium channel subunit beta-2 (Rattus norvegicus), sequence (P62483 whole entry, looked up): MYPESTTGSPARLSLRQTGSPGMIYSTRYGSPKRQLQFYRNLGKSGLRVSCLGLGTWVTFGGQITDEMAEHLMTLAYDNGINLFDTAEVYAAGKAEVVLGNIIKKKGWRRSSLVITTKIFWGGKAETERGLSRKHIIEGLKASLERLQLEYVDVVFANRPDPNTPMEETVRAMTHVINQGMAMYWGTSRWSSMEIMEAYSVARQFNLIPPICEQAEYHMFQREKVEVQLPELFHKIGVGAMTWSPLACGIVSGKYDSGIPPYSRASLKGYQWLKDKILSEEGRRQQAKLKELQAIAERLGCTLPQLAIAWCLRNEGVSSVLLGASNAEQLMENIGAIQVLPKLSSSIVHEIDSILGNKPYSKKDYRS
Alpha-2C adrenergic receptor (Homo sapiens), sequence (P18825 whole entry, looked up): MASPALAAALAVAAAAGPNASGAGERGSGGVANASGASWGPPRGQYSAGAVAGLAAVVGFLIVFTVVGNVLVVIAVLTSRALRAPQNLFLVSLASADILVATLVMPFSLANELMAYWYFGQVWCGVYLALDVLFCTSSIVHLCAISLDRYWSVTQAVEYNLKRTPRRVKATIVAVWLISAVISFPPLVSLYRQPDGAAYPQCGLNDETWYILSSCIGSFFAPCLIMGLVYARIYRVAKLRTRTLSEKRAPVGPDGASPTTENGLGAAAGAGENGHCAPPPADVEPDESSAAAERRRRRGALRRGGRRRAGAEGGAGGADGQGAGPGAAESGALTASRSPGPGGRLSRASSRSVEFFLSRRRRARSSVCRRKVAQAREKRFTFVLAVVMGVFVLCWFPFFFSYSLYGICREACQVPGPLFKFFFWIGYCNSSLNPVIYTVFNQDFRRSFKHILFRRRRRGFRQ

Consider `CC(NCCC(c1ccccc1)c1ccccc1)c1ccccc1` (stereo not drawn), for which the cell count in assay [1] was found to be 619. Moreover, the inhibition in assay [1] is -0.2% (inactive); in [3], -24.4% (inactive); in assay [5], 13.3% (inactive); in assay [10], 59.1% (active); in assay [11], 28.7% (inactive); in assay [12], 22.8% (inactive). Also, the inhibition of aggregation in assay [2] is 22.8% (inactive). For the same compound, the values for the nuclei count in assay [2] and in assay [3] were 104% and 113%, respectively. Moreover, the z-score in [4] (setting [13]) is 1.32; in assay [4] (setting [14]), -0.571; in [4] (setting [15]) it was -1.03. The fluorescence slope in assay [6] was -0.492 (inactive). Further, in assay [7], the NADPH fluorescence slope was -8.5e-06 (inactive). Moreover, in assay [8], the slope is 0.00284 (inactive). Besides, in assay [9], the outcome was inactive.
For `CCC1=C(C(=O)OC)C(c2cc(OC)ccc2OC)C(C#N)=C(N)O1` (stereo not drawn), the cell count in assay [1] amounted to 296. The inhibition in assay [1] was -8.8% (inactive); in assay [3], -58% (inactive); in [5] it was 5.65% (inactive); in assay [10] it was -0.583% (inactive); in [11] it was 17% (inactive); in assay [12] it was 24% (inactive). In addition, in assay [2], the inhibition of aggregation is 6.8% (inactive). The nuclei count in [2] worked out at 106%; in assay [3] it was 129%. The z-score is 1.11 in assay [4] (setting [13]), 0.712 in [4] (setting [14]) and -2.04 in assay [4] (setting [15]). Besides, the fluorescence slope in assay [6] is -0.478 (inactive). For the same compound, the NADPH fluorescence slope in assay [7] was -0.000233 (inactive). Also, the slope in [8] was 0.00469 (inactive). The result in assay [9] was inactive.
For `Cc1nc(SC2C=CS(=O)(=O)C2)n[nH]1` (stereo not drawn), in assay [1], the cell count amounted to 427. Moreover, the inhibition was -0.8% (inactive) in [1]; -43.2% (inactive) in assay [3]; -6.86% (inactive) in [5]; -12% (inactive) in assay [10]; 14.6% (inactive) in [11]; 18.4% (inactive) in [12]. Besides, the inhibition of aggregation in [2] was 10.8% (inactive). Moreover, the nuclei count in assay [2] is 98.1%; in [3] it was 139%. Further, the z-score in assay [4] (setting [13]) is -0.37; in assay [4] (setting [14]) it was 0.156; in assay [4] (setting [15]), 1.24. Moreover, the fluorescence slope in assay [6] is -0.482 (inactive). The NADPH fluorescence slope in assay [7] was -0.000222 (inactive). Besides, the slope in assay [8] was 0.00468 (inactive). Also, the compound was called inactive in assay [9].
Turning to `CCC(=O)Oc1ccc(/C(CC)=C(\CC)c2ccc(OC(=O)CC)cc2)cc1`, in assay [1], the cell count is 550. Moreover, the inhibition in assay [1] was -4.1% (inactive); in [3], -13.5% (inactive); in [5], 3.45% (inactive); in assay [10] it was 9.5% (inactive); in assay [11] it was 11.1% (inactive); in assay [12], 42.9% (inactive). In addition, the inhibition of aggregation in [2] is 3.5% (inactive). Moreover, the nuclei count in assay [2] was determined as 97.5%; in assay [3], 127%. Besides, the z-score in assay [4] (setting [13]) was -0.723; in assay [4] (setting [14]), 0.714; in assay [4] (setting [15]), 1.03. Besides, in assay [6], the fluorescence slope is -0.443 (inactive). Further, the NADPH fluorescence slope in assay [7] is -5.7e-05 (inactive). Further, in [8], the slope was 0.00761 (inactive). The compound was called inactive in assay [9].
Regarding `CCN(CC)CCN1C(=O)C(=O)/C(=C(/O)c2ccc(OC(C)C)cc2)C1c1ccncc1` (stereo not drawn), the cell count in [1] was determined as 529. For the same compound, the inhibition in assay [1] is -5.6% (inactive); in assay [3] it was -8.2% (inactive); in assay [5], -6.48% (inactive); in [10], -14% (inactive); in assay [11], 8.32% (inactive); in assay [12], 8.84% (inactive). For the same compound, the inhibition of aggregation in assay [2] was 3% (inactive). Moreover, the nuclei count in assay [2] turned out to be 116%; in assay [3] it was 104%. In addition, the z-score in assay [4] (setting [13]) is -0.653; in assay [4] (setting [14]), -0.46; in [4] (setting [15]) it was -0.356. Moreover, the fluorescence slope in assay [6] is -0.356 (inactive). For the same compound, the NADPH fluorescence slope in [7] is 4.4e-05 (inactive). Besides, the slope in assay [8] was 0.00527 (inactive). For the same compound, the compound was called inactive in assay [9].
Turning to `Cn1c(=O)c2[nH]cnc2n(C)c1=O`, in assay [1], the cell count worked out at 656. Further, the inhibition is -1.4% (inactive) in assay [1]; -74.2% (inactive) in assay [3]; 19% (inactive) in [5]; -1.38% (inactive) and -11.3% (inactive) in assay [10]; 6.67% (inactive) in assay [11]; 32.1% (inactive) in assay [12]. Also, in [2], the inhibition of aggregation was 12.3% (inactive). The nuclei count is 83.7% in [2] and 142% in assay [3]. Moreover, the figures for the z-score in assay [4] (setting [13]), in assay [4] (setting [14]) and in assay [4] (setting [15]) were -0.0459, 0.0873 and -0.896, respectively. Further, in [6], the fluorescence slope was -0.453 (inactive). Also, the NADPH fluorescence slope in assay [7] was -2.6e-05 (inactive). For the same compound, the slope in assay [8] was 0.00501 (inactive). In addition, in assay [9], the compound was called inactive.
For the compound `CC1(C)CC(=O)C2=C(C1)N(CC1CCCO1)C(=O)C2(O)C(F)(F)F` (stereo not drawn), the cell count in [1] turned out to be 503. The inhibition is 6.9% (inactive) in [1]; -123% (inactive) in assay [3]; 1.75% (inactive) in [5]; 29.7% (inactive) in assay [10]; -0.648% (inactive) in assay [11]; 98% (active) in [12]. For the same compound, in [2], the inhibition of aggregation is -2.8% (inactive). For the same compound, the nuclei count in assay [2] came to 108%; in assay [3], 123%. The z-score is -0.368 in assay [4] (setting [13]), 0.41 in assay [4] (setting [14]) and -0.669 in assay [4] (setting [15]). The fluorescence slope in assay [6] is -0.492 (inactive). The NADPH fluorescence slope in assay [7] was -1.2e-05 (inactive). For the same compound, the slope in assay [8] was 0.00532 (inactive). In addition, the call in [9] was inactive.
For the compound `CCCN(CCC)S(=O)(=O)c1ccc(C(=O)O)cc1`, the cell count in assay [1] came to 623. The inhibition was -9.8% (inactive) in assay [1]; -101% (inactive) in assay [3]; -2.46% (inactive) in assay [5]; -3.99% (inactive) in [10]; 0.7% (inactive) in [11]; 13.7% (inactive) in assay [12]. Moreover, in assay [2], the inhibition of aggregation is 6.1% (inactive). For the same compound, the nuclei count was 108% in assay [2] and 118% in [3]. Also, the z-score is 0.315 in [4] (setting [13]), 0.261 in assay [4] (setting [14]) and 0.309 in assay [4] (setting [15]). Moreover, the fluorescence slope in assay [6] was -0.448 (inactive). The NADPH fluorescence slope in [7] is 3.2e-06 (inactive). In [8], the slope is 0.00488 (inactive). In assay [9], the compound was classed as inactive.
For `CCOC(=O)CCC(=O)O[C@H]1[C@H](O[C@@H]2[C@@H](C)[C@H](O[C@H]3C[C@@](C)(OC)[C@@H](O)[C@H](C)O3)[C@@H](C)C(=O)O[C@H](CC)[C@@](C)(O)[C@H](O)[C@@H](C)C(=O)[C@H](C)C[C@@]2(C)O)O[C@H](C)C[C@@H]1N(C)C`, in [1], the cell count came out at 569. Further, the inhibition in assay [1] was -5.3% (inactive); in [3], -62.2% (inactive); in assay [5] it was -4.44% (inactive); in [10], 64.6% (active); in [11] it was 20.3% (inactive); in [12], 31.3% (inactive). In assay [2], the inhibition of aggregation was 0.8% (inactive). For the same compound, the nuclei count came to 105% in assay [2] and 115% in assay [3]. Also, the z-score was -0.734 in assay [4] (setting [13]), -0.933 in [4] (setting [14]) and 0.00972 in [4] (setting [15]). Moreover, the fluorescence slope in [6] is -0.495 (inactive). In addition, the NADPH fluorescence slope in assay [7] is -5.4e-05 (inactive). The slope in [8] was 0.0056 (inactive). In addition, the call in assay [9] was inactive.
